# Source: PubChem BioAssay AID504339 (National Center for Advancing Translational Sciences (NCATS), 2011)
# About 17,000 (4.4%) of roughly 390,000 compounds were called active. Inconclusive results (about 8%) are left out. The list comes from a sample in which actives are over-represented; it also holds similar structures and randomly drawn compounds. A number with no mark means an inactive call. Calls follow the shape of the dose curve; as a rule, active = well fitted inhibition curve with a large enough effect; inconclusive = small, poorly fitted or top-dose-only effect; inactive = no such curve, though single readings can be large or run the other way.
# Target: Lysine-specific demethylase 4A (Homo sapiens) (UniProt O75164)
# Sequence (O75164 whole entry, looked up, the tested form may be a part): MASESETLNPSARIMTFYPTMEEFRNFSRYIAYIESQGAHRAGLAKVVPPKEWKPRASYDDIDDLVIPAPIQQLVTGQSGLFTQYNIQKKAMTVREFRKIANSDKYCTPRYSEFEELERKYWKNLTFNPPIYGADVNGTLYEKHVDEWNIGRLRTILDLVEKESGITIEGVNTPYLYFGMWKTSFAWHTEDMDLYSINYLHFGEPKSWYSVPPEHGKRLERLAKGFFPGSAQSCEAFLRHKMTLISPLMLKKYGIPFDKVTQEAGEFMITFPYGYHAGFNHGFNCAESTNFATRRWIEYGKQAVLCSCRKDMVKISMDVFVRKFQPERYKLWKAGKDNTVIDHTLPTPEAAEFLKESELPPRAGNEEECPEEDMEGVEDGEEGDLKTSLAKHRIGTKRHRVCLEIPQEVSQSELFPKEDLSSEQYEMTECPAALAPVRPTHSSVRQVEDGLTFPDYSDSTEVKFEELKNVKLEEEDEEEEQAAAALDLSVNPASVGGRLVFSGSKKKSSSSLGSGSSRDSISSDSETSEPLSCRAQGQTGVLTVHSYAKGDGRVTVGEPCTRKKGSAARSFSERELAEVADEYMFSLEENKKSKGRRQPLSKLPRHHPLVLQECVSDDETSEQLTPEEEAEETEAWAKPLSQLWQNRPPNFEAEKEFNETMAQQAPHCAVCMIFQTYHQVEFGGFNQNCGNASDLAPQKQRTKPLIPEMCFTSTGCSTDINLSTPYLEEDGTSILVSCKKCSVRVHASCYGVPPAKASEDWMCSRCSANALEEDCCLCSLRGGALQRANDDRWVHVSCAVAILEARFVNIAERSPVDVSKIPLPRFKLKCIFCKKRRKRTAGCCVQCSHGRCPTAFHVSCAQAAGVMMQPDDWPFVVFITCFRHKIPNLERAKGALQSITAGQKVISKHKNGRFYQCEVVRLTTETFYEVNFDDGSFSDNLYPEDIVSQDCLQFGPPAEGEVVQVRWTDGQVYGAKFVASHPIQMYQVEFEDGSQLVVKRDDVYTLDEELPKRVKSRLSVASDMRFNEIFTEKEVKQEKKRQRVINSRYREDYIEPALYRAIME
# Test: qHTS Assay for Inhibitors of JMJD2A-Tudor Domain; also: nearly all actives have a fitted effect of over 50% in size
# Details: AlphaScreen JMJD2A-Tudor / H3K4me3 peptide binding; series mostly up to 114 µM; activity change, negative = inhibition: at the top concentration
# % is scaled to controls: 0 for no effect and ±100 for the full control effect; potency is read from the fitted curve at half-maximal effect.
SMILES,"activity change, negative = inhibition [%]",Potency
COc1cc(C(=O)N2CCN(c3ccc(Nc4ccc(C)cc4)nn3)CC2)cc(OC)c1OC,-20.8,
CSc1nc(-c2ccc(F)cc2)nc2c1Cc1c(CO)cnc(C)c1O2,-15,
CC1CCN(CC(=O)Nc2nccs2)CC1,-12.3,
CCOc1ccc(C(=O)c2cn(Cc3ccccc3OC)c3ccc(F)cc3c2=O)cc1,-10.4,
O=C(O)CCC(=O)N(Cc1ccccc1)Cc1ccccc1,-17.7,
Cc1cc(OCCN2CCCC2)cc(C(C)C)c1,,5.01 µM (active)
O=C(c1cccnc1)N(c1cc2sc(=O)oc2c2ccccc12)S(=O)(=O)c1ccccc1,,25.1 µM (active)
CCOc1ccccc1C(=O)NC1(C(F)(F)F)NC(=O)N(CCc2ccc(OC)c(OC)c2)C1=O (centres undefined),-25.4,
S=C(NNC(=S)NC1CC2C=CC1C2)NC1CC2C=CC1C2 (centres undefined),,3.16 µM (active)
Oc1cccc(/C=N/Nc2ccc(Cl)nn2)c1O,,63.1 µM (active)
CCC(=O)Nc1c(C(=O)N2CCN(c3ccc(F)cc3)CC2)oc2ccccc12,-26.9,
COc1ccccc1CN1CCCC(N2CCN(c3ccc(F)cc3)CC2)C1 (centres undefined),-23.8,
Cc1cccc(C(=O)N2CCN(S(=O)(=O)N3CCCCC3)CC2)c1,1.46,
COc1ccc(OC)c(NC(=O)CSc2nc3ccccc3nc2N2CCCCC2)c1,-8.59,
CCc1ccc(NC(=O)c2sc3nc4c(cc3c2N)CN(CC)CC4)cc1,,56.2 µM (active)
CC(C)CCNC(=O)CSc1nc2ccccc2nc1Cc1ccc(Cl)cc1,-8.77,
CCOc1ccc(S(=O)(=O)NCCCn2ccnc2)cc1NC(C)=O,-4.83,
O=C(CCc1nc(CN2CCN(S(=O)(=O)c3ccc(F)cc3)CC2)no1)N1CCCCC1,-35.2,
Cc1cc(NC(=O)CCC(=O)N(CC(=O)NCC2CCCO2)c2ccccc2C)no1 (centres undefined),2.52,
Cc1ccc(C)c(Cn2c(CCCNC(=O)C3CCCCC3)nc3ccccc32)c1,-1.01,
COc1ccc(C2Sc3ccccc3NC3=C2C(=O)c2ccccc23)c(OC)c1OC (centres undefined),,14.1 µM (active)
COc1ccccc1N1CCN(/N=C\C(Br)=C\c2ccccc2)CC1,,39.8 µM (active)
CCOc1ccc(CCNC(=O)c2csc3c2CCCCC3)cc1,-11.6,
CCOc1ccccc1C(=O)NCc1ccc2c(c1)CCN2C(=O)c1ccc(F)cc1,-6.33,
Nc1ccn(C2CC(O)C(CO)O2)c(=O)n1 (centres undefined),-6.47,

SMILES,"activity change, negative = inhibition [%]",Potency
O=C1c2ccccc2C(=O)N1CCCc1nc(-c2ccccc2)no1,11.5,
O=C(C1CCN(C2CCN(Cc3cccc4c3OCO4)CC2)CC1)N1CCOCC1,-4.11,
Cc1ccc(OCC(=O)Nc2ccc(OCc3cc(=O)n4c(C)csc4n3)cc2)cc1C,-23.8,
C#CCOCCOCCOCCNc1nc(N2CCN(C(=O)[C@H](CCCCN)n3cc([C@@H](N)C(C)CC)nn3)CC2)nc(N2CCN(C(=O)[C@H](Cc3ccc(O)cc3)n3cc([C@@H](N)C(C)CC)nn3)CC2)n1 (some centres undefined),,44.7 µM (active)
Cc1ccc(S(=O)(=O)n2nc(-c3ccc(Cl)cc3)nc2NCc2ccccc2)cc1,3.09,
O=C(Nc1cc(Cl)cc(Cl)c1)c1ccc2c(c1)N(Cc1cccc(Cl)c1)C(=O)c1ccccc1S2=O (centres undefined),-1.28,
COc1ccc(C2C(C(C)=O)=C(O)C(=O)N2CCc2c[nH]c3ccccc23)cc1 (centres undefined),-13.8,
CCOc1cc(C2C(C(=O)Nc3ccc(OC)cc3)=C(C)Nc3nc(SC)nn32)ccc1O (centres undefined),-9.9,
COc1ccccc1C(=O)Nc1ccc(OCc2nnc3c4ccccc4c(C)nn23)cc1,-4.03,
Oc1ccccc1CN1CCN(C(c2ccccc2)c2ccccc2)CC1,,56.2 µM (active)
Cc1ccc(-n2c(=O)c3cccnc3n2CC(=O)Nc2ccccc2C(F)(F)F)cc1C,23.7,
CN(C)CCOCCOc1ccc(Cl)c2ccccc12,,3.16 µM (active)
O=c1n(Cc2cccc(C(F)(F)F)c2)c2ccccc2c2nc(-c3ccccc3)nn12,-7.28,
COc1cccc(CNC(=O)Cn2c(=O)c3cccn3c3ccc(F)cc32)c1OC,-5.59,
CCOC(=O)c1c(NC(=O)Cc2coc3ccc(CC)cc23)sc2c1CCC2,5.56,
CCC(=O)N1CCc2cc(S(=O)(=O)NC(C(=O)NCCc3ccc(C)cc3)C(C)C)ccc21 (centres undefined),-18.3,
CCC1=Nc2cc(C(=O)NCCCOC(C)C)ccc2Sc2ccc(C)cc21,-26.2,
COc1ccccc1-c1nnc(NC(=O)c2cccc(N3C(=O)CCC3=O)c2)o1,,35.5 µM (active)
CN1CCN(C(=O)c2ccc(-c3ccc(Br)cc3)o2)CC1,-26.3,
O=c1c(NCc2cccs2)nccn1-c1ccccc1,-30.5,
Cc1ccc(C)c(S(=O)(=O)N2CCN(C(=O)Nc3ccccc3)CC2)c1,-24,
CCCCc1ccc(NC(=O)NCc2cccnc2)cc1,5.32,
CC(=O)c1ccc(NC(=O)c2nc(-c3ccc(C)cc3)n3c2CCCCC3)cc1,-23.4,
CCCCc1nn2c(=O)cc(COC(=O)c3cccc(NC(=O)COc4ccccc4)c3)nc2s1,-5.96,
